{
  "source": "PubChem BioAssay (NCATS)",
  "key": {"[1]": {"experiment": "Quantitative High-Throughput drug screen in 47 multiple myeloma cell lines against the NCATS MIPE library collection: OPM2_DSMZ cell viability assay (AID 1919872); further: nearly all actives have a fitted effect of over 30% in size", "in_short": "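We plated 500 myeloma cells per well, pinned in MIPE 4.0 compounds, and incubated for 48 hours at 37C. ATP was then quantified with CellTiter-Glo, with DMSO and media-only wells defining 100% and 0%.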"}, "[2]": {"experiment": "Quantitative High-Throughput drug screen in 47 multiple myeloma cell lines against the NCATS MIPE library collection: KMS11_JCRBsus cell viability assay (AID 1919873); further: nearly all actives have a fitted effect of over 50% in size", "in_short": "(§1)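 Plated at 500 cells per well, myeloma lines received MIPE 4.0 compounds by pin tool. Following 48 h culture at 37 °C, CellTiter-Glo luminescence gave viability relative to DMSO and media-only controls.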"}, "[3]": {"experiment": "Quantitative High-Throughput drug screen in 47 multiple myeloma cell lines against the NCATS MIPE library collection: KMS28BM_JCRB cell viability assay (AID 1919874)", "in_short": "as §1"}},
  "note": "Records with an inconclusive call do not appear. Active and inactive are the calls of the source. The call rests on the fitted dose curve; in most records, active means well fitted cell-killing curve with a large enough effect; inconclusive means small, poorly fitted or top-dose-only effect, or effect the other way; inactive means no such curve, though single readings can be large or run the other way. Potency means the concentration at half of the fitted maximal effect.",
  "data": [
    {"molecule": "O=c1cc(CN2CCOCC2)occ1OCCCCCSc1ccnc2cc(C(F)(F)F)ccc12", "values": [
      {"measurement": "Potency", "setting": "[1]", "value": "11.8 µM (active)"},
      {"measurement": "Potency", "setting": "[2]", "value": "23.5 µM (active)"}
    ]},
    {"molecule": "NC(=O)NN=Cc1ccc([N+](=O)[O-])o1", "values": [
      {"measurement": "Potency", "setting": "[1]", "value": "inactive"},
      {"measurement": "Potency", "setting": "[2]", "value": "inactive"},
      {"measurement": "Potency", "setting": "[3]", "value": "inactive"}
    ]},
    {"molecule": "CCc1ccc(OCc2ccccc2C(=O)Nc2ccc3nc(C)cc(N)c3c2)cc1", "values": [
      {"measurement": "Potency", "setting": "[1]", "value": "9.35 µM (active)"},
      {"measurement": "Potency", "setting": "[2]", "value": "1.48 µM (active)"},
      {"measurement": "Potency", "setting": "[3]", "value": "1.18 µM (active)"}
    ]},
    {"molecule": "COc1cc2nc(-c3ccc(N4CCN(C)CC4)cc3)nc(NCCN3CCOCC3)c2cc1OC", "values": [
      {"measurement": "Potency", "setting": "[1]", "value": "3.32 µM (active)"},
      {"measurement": "Potency", "setting": "[2]", "value": "0.0935 µM (active)"},
      {"measurement": "Potency", "setting": "[3]", "value": "0.105 µM (active)"}
    ]},
    {"molecule": "CC(=O)Nc1ccc([C@H](C)C(=O)Nc2ncc(C(C)C)s2)cc1", "values": [
      {"measurement": "Potency", "setting": "[1]", "value": "8.33 µM (active)"},
      {"measurement": "Potency", "setting": "[2]", "value": "2.35 µM (active)"}
    ]},
    {"molecule": "N[C@H](CSC(c1ccccc1)(c1ccccc1)c1ccccc1)C(=O)O", "values": [
      {"measurement": "Potency", "setting": "[1]", "value": "20.9 µM (active)"},
      {"measurement": "Potency", "setting": "[2]", "value": "4.18 µM (active)"}
    ]},
    {"molecule": "O=C(Nc1cc(Cl)cc2c1[nH]c1cnccc12)c1cccnc1", "values": [
      {"measurement": "Potency", "setting": "[1]", "value": "inactive"},
      {"measurement": "Potency", "setting": "[2]", "value": "inactive"}
    ]},
    {"molecule": "C[C@]12CC[C@@H]3c4ccc(O)cc4C[C@@H](CCCCCCCCCS(=O)CCCC(F)(F)C(F)(F)F)[C@H]3[C@H]1CC[C@H]2O", "note": "(stereo partly specified)", "values": [
      {"measurement": "Potency", "setting": "[1]", "value": "inactive"},
      {"measurement": "Potency", "setting": "[2]", "value": "2.09 µM (active)"}
    ]},
    {"molecule": "CCOC(CN1C(=O)[C@](CC(=O)Nc2ccc(C)cc2)(NC(=O)Nc2ccc(C)cc2)c2ccccc21)OCC", "values": [
      {"measurement": "Potency", "setting": "[1]", "value": "inactive"},
      {"measurement": "Potency", "setting": "[2]", "value": "26.4 µM (active)"}
    ]},
    {"molecule": "NC(CO)(CO)CCc1ccc(Sc2cccc(OCc3ccccc3)c2)cc1Cl", "values": [
      {"measurement": "Potency", "setting": "[1]", "value": "23.5 µM (active)"},
      {"measurement": "Potency", "setting": "[2]", "value": "7.43 µM (active)"},
      {"measurement": "Potency", "setting": "[3]", "value": "11.8 µM (active)"}
    ]},
    {"molecule": "NC(=O)c1cccc(-c2cc(Nc3ccc(OC(F)(F)F)cc3)ncn2)c1", "values": [
      {"measurement": "Potency", "setting": "[1]", "value": "16.6 µM (active)"},
      {"measurement": "Potency", "setting": "[2]", "value": "29.6 µM (active)"}
    ]}
  ]
}
